Assay outcomes as filed in PubChem.
Rv3671c protease: Rv3671c (M. tuberculosis) protease inhibition. P9WHR9. inhibition, % at 5.96 µM. hit rate 0.048% among 320,000. AID 2606; in the data active = inhibition above about 38%;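 also: extracellular domain of Rv3671c used as enzyme; 0% = enzyme with DMSO and 100% = no enzyme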
Target sequence (P9WHR9 whole entry, looked up, the tested form may be a part): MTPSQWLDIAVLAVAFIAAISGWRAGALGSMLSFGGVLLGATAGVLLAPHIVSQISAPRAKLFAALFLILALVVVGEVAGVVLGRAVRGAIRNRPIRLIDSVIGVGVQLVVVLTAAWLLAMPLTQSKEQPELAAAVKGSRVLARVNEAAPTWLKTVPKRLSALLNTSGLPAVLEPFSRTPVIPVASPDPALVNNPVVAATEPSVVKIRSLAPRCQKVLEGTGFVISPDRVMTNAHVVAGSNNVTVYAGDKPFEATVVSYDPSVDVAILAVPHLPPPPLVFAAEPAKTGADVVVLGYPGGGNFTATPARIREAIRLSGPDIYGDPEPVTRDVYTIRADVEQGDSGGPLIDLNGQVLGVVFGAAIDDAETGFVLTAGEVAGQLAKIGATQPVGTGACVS
Mtb betalactam: beta-lactam sensitization of Mtb H37Rv; M. tuberculosis H37Rv growth with meropenem, percent inhibition; inhibition, % at 25 µM; hit rate 0.27% among 330,000; AID 434955; call rule not given here;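 also: growth measured after seven days incubation then overnight dye step; 0% = bacteria only wells and 100% = bacteria with antibiotic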
UGM FP inh: Mtb UDP-galactopyranose mutase inhibition; P9WIQ1; purified UGM, fluorescence polarization probe displacement; inhibition, % at 10 µM; hit rate 0.06% among 320,000; in the data active = inhibition above about 10%, passing the limit was not always enough; inconclusive = no clear call, values can overlap the other calls
GDH-TPI inh: counter-screen for M. tuberculosis FBA inhibitors: GDH-TPI coupled enzymes | GDH-TPI coupled enzyme counterscreen, NADH absorbance | inhibition, % at 4.8 µM | hit rate 1.2% among 360,000 | AID 588335; in the data active = inhibition above about 30%;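 also: 0% = DMSO wells and 100% = wells lacking the enzyme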
RecA intein inh: Mtb RecA intein splicing inhibition; inhibition, % (no concentration beside the values); cell-free RecA intein splicing, fluorescence; hit rate 0.75% among 290,000; in the data active = inhibition above about 30%; inconclusive = no clear call, values can overlap the other calls;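 also: 0% = vehicle wells and 100% = reference inhibitor control wells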
Mtb FBA inh: Mtb fructose-bisphosphate aldolase inhibition; P9WQA3; purified M. tuberculosis FBA, fluorescence read-out; inhibition, % at 1 µM; hit rate 2.3% among 360,000; AID 588726; in the data active = inhibition above about 27%;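 also: 0% = vehicle and 100% = reference inhibitor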
The depositor's hits bear a star; i = inactive; ? = inconclusive; . = no result given; + = active, no number. The list is not random: actives were taken first. Their share in the collection is about 4%.

SMILES | Rv3671c protease | Mtb betalactam | UGM FP inh | GDH-TPI inh | RecA intein inh | Mtb FBA inh
Cc1ccc2sc(N3CCN(CCNC(=O)c4ccco4)CC3)nc2c1C | 2 | 12 | 0 | 3 | 8 | -1
O=C(NN=Cc1ccc([N+](=O)[O-])cc1)c1ccncc1 | . | . | . | 40* | . | 0
N#Cc1cccc(NC(=O)CN2CCN(Cc3ccccc3)CC2)c1 | -6 | 2 | 1 | -7 | . | 1
Nc1nc2nccc(-c3ccco3)n2n1 | -3 | -3 | 2 | 21 | . | +
CCOc1ccccc1NC(=O)COC(=O)c1c[nH]c2ccccc12 | . | . | . | 10 | . | 24
Cc1nc(NC(=O)c2ccco2)sc1C(=O)Nc1ccc(Br)cc1 | -34 | 0 | 2 | 52* | 1 | 11
COc1cc(C(=O)Nc2ccccn2)cc(OC)c1OC | -2 | -7 | 0 | -2 | 2 | 4
COC(=O)[C@H](CC(C)C)NC(=O)Cn1cnc2c(NCc3ccccc3)ncnc21 | . | . | . | -3 | . | -1
COc1cccc(/C=C/c2nc(C#N)c(NCC(C)C)o2)c1 | 3 | 97 | -3 | 27 | -17 | +
O=C(COc1ccc(Br)cc1)N1CCCCCC1 | 1 | 4 | -4 | -1 | 1 | -2
COc1cc(OCc2ccccc2)c2c(CCC(=O)O)cc(=O)oc2c1 | . | . | . | 22 | . | +
CCN1CCN(c2cc3c(cc2F)c(=O)c(C(=O)O)cn3C2CC2)CC1 | -7 | 100 | -2 | 7 | 0 | 13
CCC(CC)C1=NN2C(=N)/C(=C/c3ccc(OC(=O)c4ccco4)cc3)C(=O)N=C2S1 | -1 | 99 | 2 | 10 | 8 | 3
Cc1ccc2[nH]c3ccccc3c(=O)c2c1 | -4 | 8 | 2 | -1 | -386 | 136*
CC(C)OCCCn1c(=NC(=O)c2ccncc2)c(C#N)cc2c(=O)n3ccccc3nc21 | -2 | 0 | 38* | 5 | . | 4
CN(Cc1ccccc1)C(=O)COC(=O)c1ccc[nH]c1=O | 0 | 0 | -1 | 12 | . | 2
Cc1sc(NC(=O)c2ccco2)c(C(c2cccnc2)N2CCCC2)c1C (stereo not given) | 8 | -7 | 1 | 31* | 18 | 1
CC(=O)c1ccc(N2CCN(S(=O)(=O)c3cn(C)c(C)n3)CC2)cc1 | 2 | -19 | -3 | 16 | -2 | 0
COc1ccc(C(C)=O)c(OC(=O)c2ccco2)c1 | 14 | -6 | -1 | -2 | 10 | 3
O=C(Nc1ccc(S(=O)(=O)Nc2ncccn2)cc1)C1CC(=O)N(c2ccc(Cl)cc2)C1 (stereo not given) | 0 | -4 | 2 | 4 | 2 | 2
N#CC1=C(N)Oc2n[nH]c(-c3cccs3)c2C1c1ccoc1 (stereo not given) | -8 | 2 | 1 | 17 | 85* | -3
CCOC(=O)c1sc(NC(=O)CCN2C(=O)C3CCCCC3C2=O)cc1C (stereo not given) | 0 | -10 | -1 | -4 | . | -1
COc1ccc(/C=N/Nc2cc(OC)ncn2)cc1 | 3 | 2 | 2 | 31* | -5 | -2
O=C(O)c1c(NC(=O)N2CCOCC2)sc2c1CCCC2 | 5 | -2 | 1 | -6 | -6 | 4
Cn1nnnc1SCC(=O)C(C)(C)C | 5 | -12 | 1 | 12 | -5 | -1
SMILES | Rv3671c protease | Mtb betalactam | UGM FP inh | GDH-TPI inh | RecA intein inh | Mtb FBA inh
CCCCn1c(=O)cc(C)n(-c2ccccc2)c1=O | -2 | 10 | 0 | -4 | -3 | 0
CC(C)c1cc(C(C)C)c(S(=O)(=O)NNC(=O)c2ccncc2)c(C(C)C)c1 | 10 | 17 | 3 | -3 | 0 | 0
CCCCN1CCCCC1(C)C(=O)NCc1ccc2c(c1)OCO2 (stereo not given) | . | . | . | -1 | . | -4
CN(C)S(=O)(=O)c1cccc(NC(=O)c2cc(=O)[nH]c3ccccc23)c1 | -4 | 3 | 0 | 3 | -1 | 2
Cc1ccc2oc(=O)n(Cc3ccccc3)c2c1 | -1 | -4 | 0 | 4 | 1 | 0
Cc1ccc(CN2CCSc3ccc(C(=O)NCCCN4CCOCC4)cc32)cc1 | 2 | 2 | -3 | 9 | -14 | 162*
CN(C)CCC(=O)N1C/C(=C/c2ccccc2)C(=O)/C(=C\c2ccccc2)C1 | . | . | . | 35* | . | 1
COC(=O)CCCCCN1C(=O)/C(=C\c2ccncc2)SC1=S | 2 | 99 | -5 | 15 | 34* | 8
CCOc1ccc(C(=O)NCCCN2CCOCC2)cc1OCC | -3 | 5 | -1 | 2 | 0 | +
CC(=O)c1ccc(N2CCN(c3ccc(C(N)=O)cc3[N+](=O)[O-])CC2)cc1 | 3 | 3 | -1 | 33* | -1 | -9
COc1ccc2nc(C)cc(SCC(=O)NNC(=O)COc3ccccc3)c2c1 | -3 | 4 | 2 | 12 | -3 | -2
O=C(N/N=C/c1c(O)n(CCC2=CCCCC2)c(=O)[nH]c1=O)c1ccccc1 | 18 | 10 | 3 | 34* | 6 | 9
COc1ccc2[nH]c3c(c2c1)CCN1C(=O)C(CC(=O)NCc2cccc(C(F)(F)F)c2)C[C@H](C(=O)N(C(C)C)C(C)C)[C@@]31C (stereo not given in full) | . | . | . | 4 | . | 0
N#Cc1ncc(-c2ccc3c(c2)OCCOCCOCCOCCOCCO3)nc1C#N | -3 | 100 | 1 | 5 | 44* | -1
COc1ccccc1NC(=O)CC12CC3CC(CC(Br)(C3)C1)C2 | -2 | 5 | -1 | 2 | 0 | -3
CCCOc1ccccc1C1C(C(=O)OC)=CN(C(C)C)C=C1C(=O)OC | 1 | -6 | -1 | 13 | i | 165*
COC(=O)c1sc(NC(=O)c2ccc([N+](=O)[O-])o2)c(C#N)c1C | 7 | 99 | 4 | 32* | -3 | -4
CC(C)NC(=NCc1ccc(Cl)cc1Cl)Nc1ccccc1 | 0 | -8 | -1 | 3 | -2 | 1
O=S(=O)(Nc1ncccn1)c1ccc(Nc2ncnc3ccccc23)cc1 | 2 | 20 | -1 | 49* | -6 | -1
COCCn1c(=NC(=O)c2cc3ccccc3oc2=O)sc2cc(S(N)(=O)=O)ccc21 | -3 | 7 | -4 | 49* | -2 | 2
COc1ccccc1/C=C/C=N/n1c(-c2ccncc2)n[nH]c1=S | 3 | 6 | 0 | 32* | -2 | -3
